Experimental data published in PubChem BioAssay (NCI).
About 79,000 compounds went through this panel and 15% of them were active in at least one assay; those are over-represented in the sample as a whole. Values without a mark were called inactive. Calls of active or inactive are those of the source. Rule as the data show it: active = growth inhibition above about 70%; inactive = the rest.

Assays:
[1] = NCI Yeast Anticancer Drug Screen. Data for the rad50 strain (AID 155);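 also: 0% = growth of vehicle-only cultures of the same strain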; details: S. cerevisiae rad50 strain growth inhibition, active compounds read high
Method in brief: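 Growth of the mutant yeast was measured after compound exposure and referenced to vehicle-treated cultures.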

[2] = NCI Yeast Anticancer Drug Screen. Data for the mec2-1 strain (AID 157); details: S. cerevisiae mec2-1 strain, active compounds read high
Method in brief: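 Cells of the genetically defined mec2-1 yeast strain are incubated with test compound. Inhibition of growth is calculated against vehicle-treated controls.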

[3] = NCI Yeast Anticancer Drug Screen. Data for the sgs1 mgt1 strain (AID 161);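 also: 0% = growth of cultures given vehicle only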; details: S. cerevisiae sgs1 mgt1 strain, active compounds read high
Method in brief: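 Read-out: growth inhibition vs vehicle controls. Cells: mutant yeast strain deficient in DNA damage repair.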

[4] = NCI Yeast Anticancer Drug Screen. Data for the cln2 rad14 strain (AID 165);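 also: 0% = growth equal to vehicle treated cultures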; details: S. cerevisiae cln2 rad14 strain, active compounds read high
Method in brief: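 The screen exposed genetically defined yeast (cln2 rad14) to test compounds and scored growth inhibition relative to vehicle-treated controls.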

[5] = NCI Yeast Anticancer Drug Screen. Data for the bub3 strain (AID 167); details: S. cerevisiae bub3 mutant strain, active compounds read high
Method in brief: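 Whole-cell yeast assay. The mutant strain was incubated with compounds, and growth inhibition was determined by comparison with vehicle-treated cells.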

[6] = NCI Yeast Anticancer Drug Screen. Data for the mlh1 rad18 strain (AID 175); details: S. cerevisiae mlh1 rad18 strain growth inhibition, active compounds read high
Method in brief: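 Compound-treated yeast growth, normalised to vehicle controls. Strain bears defined DNA repair mutations.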

[7] = at 5.0 µM (retest, dose inferred, filed as 0.5)
[8] = at 50.0 µM (retest, dose inferred, filed as 5.0)

| SMILES | growth inhibition [1, 7] | growth inhibition [1, 8] | growth inhibition ([1]; at 50.0 µM) | growth inhibition [2, 7] | growth inhibition [2, 8] | growth inhibition ([2]; at 50.0 µM) | growth inhibition [3, 7] | growth inhibition [3, 8] | growth inhibition ([3]; at 50.0 µM) | growth inhibition [4, 7] | growth inhibition [4, 8] | growth inhibition ([4]; at 50.0 µM) | growth inhibition [5, 7] | growth inhibition [5, 8] | growth inhibition ([5]; at 50.0 µM) | growth inhibition [6, 7] | growth inhibition [6, 8] | growth inhibition ([6]; at 50.0 µM) |
| --- | --- | --- | --- | --- | --- | --- | --- | --- | --- | --- | --- | --- | --- | --- | --- | --- | --- | --- |
| O=C1OC(c2ccc3c(c2)OCO3)Sc2ccccc21 (configuration not stated) | 11% | 24% | 30.1% | -4% | -9% | 9.85% | 1% | 10% | 23.4% | -2% | 4% | -2.5% | 9% | 52% | 68.3% | -6% | 27% | 25.8% |
| CC1(C)CC(=N/O)/C(=N/O)C(=N\NC(N)=S)/C1 | 7% | 54% | 69.9% | -2% | 35% | 49.1% | 1% | 63% | 76.9% (active) | -12% | 28% | 30.2% | -1% | 47% | 64.9% | -3% | 62% | 73.5% (active) |
| Cc1ccc(N=C2SC(=S)N(CCC[N+](C)(C)C)C2=Nc2ccc(C)cc2)cc1 | -5% | 99% (active) | 99.2% (active) | -18% | 100% (active) | 99.5% (active) | -10% | 99% (active) | 99.5% (active) | 12% | 99% (active) | 99.5% (active) | -4% | 99% (active) | 99.4% (active) | 3% | 100% (active) | 99.4% (active) |
| CCOC(=O)N1C=C(C(=O)OC)C(c2ccccc2)C(C(=O)OC)=C1 | 4% | 6% | -15.2% | 0% | 20% | -9.35% | 5% | 14% | -6.3% | -5% | 4% | 32.6% | 8% | 35% | -4.25% | 2% | 20% | 1.25% |
| OC(c1cc(-c2ccccc2)nc2c(Cl)cc(Cl)cc12)C1CCCCN1 (configuration not stated) | 14% | 97% (active) | 99.5% (active) | 18% | 92% (active) | 99.6% (active) | 18% | 98% (active) | 99.1% (active) | 3% | 98% (active) | 98.3% (active) | 2% | 99% (active) | 97.5% (active) | 11% | 96% (active) | 98.8% (active) |
| COc1ccc(Cc2ccc3c(C)cc(Cl)nc3c2)cc1 | 1% | 74% (active) | 77% (active) | -8% | 87% (active) | 67.8% | -5% | 96% (active) | 87% (active) | 1% | 29% | 31.6% | 10% | 78% (active) | 89% (active) | 0% | 93% (active) | 86.3% (active) |
| Clc1cc2ccccc2c2ccccc12 | 0% | 62% | 84.6% (active) | -3% | 21% | 10.8% | -3% | 32% | 75.2% (active) | -3% | 6% | -51.7% | -2% | 64% | 77.3% (active) | -1% | 84% (active) | 93.2% (active) |
| CN1CCN(CCCCN2c3ccccc3Sc3ccc(C(=O)c4ccccc4)cc32)CC1 | 25% | 27% | 75.6% (active) | 26% | 34% | 22.8% | 27% | 2% | 87.2% (active) | 30% | 18% | -9.8% | 36% | 25% | 22% | 32% | 37% | 60.2% |
| O=C(/C=N/O)Nc1ccc(Cl)c(I)c1 | -32% | 83% (active) | 85.2% (active) | -15% | 87% (active) | 86.5% (active) | -17% | 85% (active) | 80.2% (active) | 5% | 88% (active) | 81.9% (active) | -9% | 93% (active) | 86.8% (active) | -24% | 92% (active) | 84.6% (active) |
| COc1ccc(CSC2=C(C#N)C(=O)NC3(CCCCC3)S2)cc1 | 23% | 11% | 3.6% | -1% | 4% | 2.25% | 23% | 14% | 6.2% | -1% | 16% | 28.5% | 6% | 6% | -13.2% | 18% | -2% | 7.75% |
| COC(O)C(=O)c1ccc2c(c1)CC1(C2)Cc2cc3c(cc2C1=O)CCC3 (configuration not stated) | 28% | 99% (active) | 20.2% | 40% | 99% (active) | 23.9% | 33% | 98% (active) | 52.1% | 23% | 99% (active) | 57.4% | 35% | 99% (active) | 31.6% | 41% | 99% (active) | 45.9% |
| CCCCCCCCCCCCCCCCOS(=O)(=O)O | 24% | 99% (active) | 98% (active) | 13% | 100% (active) | 98.5% (active) | 49% | 100% (active) | 98.8% (active) | 5% | 99% (active) | 97.7% (active) | 20% | 100% (active) | 98.8% (active) | 42% | 100% (active) | 99% (active) |
| Cc1cc(Cl)c(O)c(-c2cc(-c3ccccc3O)c(C#N)c(N)n2)c1 | 4% | 75% (active) | 59.5% | -22% | 80% (active) | 52.1% | -28% | 80% (active) | 67.7% | -4% | 65% | 69.4% | -59% | 73% (active) | 62.4% | -23% | 87% (active) | 55% |
| CC(C)[C@H](N)C(=O)NCCNC(=O)[C@@H](N)C(C)C | 90% (active) | 99% (active) | -24.6% | 66% | 99% (active) | -4.9% | 62% | 99% (active) | -14.2% | 89% (active) | 99% (active) | 17.2% | 93% (active) | 100% (active) | 37.1% | 89% (active) | 99% (active) | 4.4% |
| O=C1C(SCCO)=C(SCCO)C(=O)c2ccccc21 | 8% | 87% (active) | 87% (active) | 20% | 61% | 57.5% | 16% | 66% | 66.7% | -4% | 48% | 17.8% | 44% | 83% (active) | 89.3% (active) | 17% | 77% (active) | 93.7% (active) |
| CN(C)c1ccc(C2CC(C)(N3CCCC3)Oc3cc4c(cc32)OCO4)cc1 (configuration not stated) | 23% | 42% | 17.1% | 2% | 24% | 5% | -10% | 43% | 13.3% | 9% | 50% | 23.9% | 11% | 84% (active) | 26.9% | 12% | 32% | 33.5% |
| O=C(NN=C1CCCCC1)c1ccc([N+](=O)[O-])cc1 | -1% | -7% | -0.5% | -17% | -11% | 0.2% | 13% | 9% | 10.6% | -1% | 10% | 37.5% | 19% | 24% | -2.95% | 4% | 7% | 20.2% |
| Cc1cccc(C)c1N=Nc1c(C)nc(N)nc1-c1ccccc1 | 0% | 88% (active) | 96.8% (active) | 12% | 95% (active) | 96.4% (active) | 5% | 96% (active) | 95.5% (active) | -4% | 90% (active) | 94.3% (active) | -7% | 93% (active) | 96.3% (active) | -4% | 91% (active) | 95.3% (active) |
| Cc1c(C)c(O)c2c(c1O)C(=O)C=C(Cl)C2=O | 99% (active) | 94% (active) | 88.3% (active) | 100% (active) | 96% (active) | 90.2% (active) | 100% (active) | 97% (active) | 88.3% (active) | 45% | 96% (active) | 90.7% (active) | 99% (active) | 97% (active) | 87.7% (active) | 99% (active) | 96% (active) | 88.6% (active) |
